# TcdB GH inh = inhibitors of Clostridioides difficile toxin B glycohydrolase; TcdB glycohydrolase enzymatic assay, plate reader; inhibition, % at 9.99 µM; actives 0.24% (n = 350,000); AID 652162; in the data active means inhibition above about 10%
# PfHsp40 yeast = rescue of PfHsp40-mediated yeast toxicity | S. cerevisiae expressing PfHsp40, growth rescue, ATP luminescence | growth rescue, % at 12.5 µM | actives 0.68% (n = 340,000); in the data active means growth rescue above about 28%, passing the limit was not always enough;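 further: yeast W303a lacking pdr1 and pdr3 grown in galactose medium; growth measured after three days at 30 °C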
# Mtb hypoxia inh = Mtb hypoxia fluorescent reporter inhibition. fluorescence inhibition, % (concentration not given with the values). AID 1159583. M. tuberculosis hypoxia-regulated fluorescent reporter, fluorescence. actives 0.1% (n = 300,000); in the data active means fluorescence inhibition mostly above about 23%, no sharp cut-off; inactive means mostly below about 17%
# Sa RN4220 lethal = kills Staphylococcus aureus RN4220. S. aureus RN4220 growth, OD600, 16 h. inhibition, % (test concentration not listed). actives 0.33% (n = 330,000); in the data active means inhibition above about 85%;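 further: plate controls were untreated cells for no effect and reference antibiotic for full effect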
# MazEF act = MazEF (E. coli) toxin RNase activation; activation, % at 20 µM; FAM/BHQ RNA-DNA oligo cleavage fluorescence, 5 h; actives 0.32% (n = 350,000); P0AE70; in the data active means activation above about 50%
# Sa ugtP lethal = growth inhibition of S. aureus ugtP deletion strain; growth inhibition, % (concentration not given with the values); actives 0.54% (n = 330,000); S. aureus RN4220 ugtP deletion, OD600 growth, 16 h; in the data active means growth inhibition above about 68%;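 further: plate controls were untreated wells for no effect and antibiotic for full effect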
# Active calls of the source: *; . = no result shown; + = active, no number. An excerpt weighted towards active compounds, which were near 1.3% of everything screened.
SMILES,TcdB GH inh,PfHsp40 yeast,Mtb hypoxia inh,Sa RN4220 lethal,MazEF act,Sa ugtP lethal
C=C(C)COc1ccc(-c2[nH]ncc2-c2ccccc2)c(O)c1,.,519*,10,-16,-6,84*
CNC(=S)NN=Cc1ccccc1Cl,.,.,11,2,.,-3
CN1C(=O)c2cc(NS(=O)(=O)c3ccc(F)cc3)ccc2OC[C@@H]2O[C@@H](CC(=O)O)CC[C@@H]21,1,.,.,.,.,.
C/C(=N/NC(=O)c1ccncc1)c1cc2ccc(O)cc2oc1=O,-1,2,.,.,+,.
Cc1[nH]ccc2c1[nH]c1cc(=O)ccc12,10*,0,.,.,1,.
CCN1C(=C2SC(=S)NC2=O)Sc2ccccc21,.,.,9,2,.,4
Cn1c(COc2ccccc2O)[n+](C)c2ccccc21,1,-1,9,-2,0,0
C[C@@H]1CCCCO[C@@H](CN(C)C)[C@H](C)CN([C@H](C)CO)C(=O)c2cc(NS(=O)(=O)c3ccc(Cl)cc3)ccc2O1,-2,.,.,.,.,.
COc1ccc(CNc2ccc(S(=O)(=O)N3CCN(C)CC3)cn2)cc1OC,2,0,-1,5,5,3
CCN(C(=O)c1cnc2scc(C)n2c1=O)c1ccccc1C,1,40*,10,-3,10,2
CN(C)C(=O)N1CCC(C(=O)NC2CCCCCCC2)CC1,.,33*,6,6,1,1
CC(O)C1CN=C(N)N1CCc1cc(C(F)(F)F)cc(C(F)(F)F)c1 (configuration not stated),.,.,-4,2,.,2
Cc1ccc(NC(=S)NN=Cc2c(C)[nH]c3ccccc23)cc1,.,.,1,92*,.,88*
O=C(CN1CCCc2ccccc21)N/N=C/c1c(O)ccc2ccccc12,1,179*,.,.,16,.
CC(C)N1CC2=C(OC(N)=C(C#N)C2c2cccnc2)/C(=C/c2cccnc2)C1 (configuration not stated),.,0,7,4,64*,2
C/C(=N\NC(=S)NCCc1ccccc1)c1ccc(C)cc1,.,30*,.,.,5,.
Cc1cc(NCCCn2ccnc2)n2ncc(-c3ccc(Cl)cc3)c2n1,.,0,.,30,3,91*
C[C@@H]1CN([C@H](C)CO)C(=O)c2cc(NC(=O)Nc3ccc4c(c3)OCO4)ccc2O[C@@H](C)CCCCO[C@H]1CN(C)Cc1ccc(C(F)(F)F)cc1,0,.,.,.,.,.
O=C(O)c1ccc(CSc2nnc(-c3ccncc3)n2CC2CCCO2)cc1 (configuration not stated),.,-1,2,-1,-3,-2
Oc1cc2c(cc1O)[C@H]1c3ccc(O)c(O)c3OC[C@@]1(O)C2,1,1,.,.,231*,.
O=C(CSc1nnc(-c2ccco2)o1)NCCc1ccccc1,0,0,38*,1,1,4
O=C(CSc1nc2ccccc2[nH]1)Nc1nc(-c2cccc(Br)c2)cs1,0,-1,1,99*,11,99*
Nc1ccc(S(=O)(=O)Nc2cnc3ccccc3n2)cc1,1,2,.,3,-2,91*
O=C(/C=C/Nc1ccccc1)c1ccccc1,.,1,-3,-5,-2,-14
Cc1cc2c(cc1S(=O)(=O)N(C)c1ccccc1)NC(=O)CO2,21*,1,-5,-1,3,-4
SMILES,TcdB GH inh,PfHsp40 yeast,Mtb hypoxia inh,Sa RN4220 lethal,MazEF act,Sa ugtP lethal
Cc1ccc(-c2nc3ccccc3c(=O)n2O)cc1,0,132*,10,5,-3,0
Cc1ccc(S(=O)(=O)N2[C@@H](c3ccc(C(C)(C)C)cc3)C(C(=O)O)=CC[C@H]2c2ccc(Cl)c(Cl)c2)cc1,0,3,4,100*,-11,95*
S=C(NCCSCc1ccc(Cl)c(Cl)c1)Nc1ccccc1,.,1,.,30,0,30
O=C(Nc1ccc(-c2csnn2)cc1)C1CC1,0,1,12,5,10,10
CC(C)(C)c1ccc(CNc2cc(N3CCOCC3)ccc2[N+](=O)[O-])cc1,.,2,14,-4,1,92*
Cc1cc(C)c2sc(NNC(=O)c3ccc(S(=O)(=O)N4CCc5ccccc5C4)cc3)nc2c1,0,364*,2,25,-9,28

# Screening results as filed in PubChem.
